Compound activity as filed in PubChem BioAssay.
Pf apPOL block – Pf-apPOL inhibitors, biochemical, fluorescence | Plasmodium falciparum apicoplast DNA polymerase (apPOL) | Recombinant Pf-apPOL, molecular beacon fluorescence, 1.5 h | inhibition, % at 10 µM | 210,000 tested, 0.25% active
mHTT-CaM PPI inh – mutant huntingtin-calmodulin interaction inhibitors – biochemical, AlphaScreen, primary screen. 190,000 tested, 3.6% active. AID 1671202, 2021. inhibition, % at 15 µM. AlphaScreen His-mHTT/GST-CaM binding, luminescence
Numbers stand for hits; 0 = inactive; - = not tested or not shown; + = active, no number; ! = not active in a repeat. In the library only some 3.6% were active in any assay of this set; here they are far more common. Rule as the data show it: active = inhibition above about 50%; inactive = the rest.

SMILES	Pf apPOL block	mHTT-CaM PPI inh
COc1ccccc1N1CCN2c3ccccc3CC(C(=O)NC3CC3)C2C1 (stereo not drawn)	0	0
COc1ccc(-n2nc3c(c2NC(=O)c2cccc(Br)c2)CS(=O)C3)cc1 (stereo not drawn)	0	0
CC(C)n1c(=O)c(NCc2cccc(F)c2)nc2ccncc21	0	0
CCN(C)c1ccc(/C=C(\C#N)c2[nH]nc(N)c2C#N)cc1	0	0
CC1=C(C(=O)Nc2ccc(F)cc2)C(c2ccccn2)C2=C(CC(C)(C)CC2=O)N1 (stereo not drawn)	0	0
CCOc1ccccc1CNC1CCN(c2ccc(C(=O)Nc3ccccc3)cn2)C1 (stereo not drawn)	0	0
COc1cc2c(cc1OC)C(C)N(C(=O)c1ccc(-c3ccccn3)s1)CC2 (stereo not drawn)	0	-
O=C(NC(Nc1cccc([N+](=O)[O-])c1)C(Cl)(Cl)Cl)c1cccc([N+](=O)[O-])c1 (stereo not drawn)	0	54
CC(C)n1c2ccc(Br)cc2c2nc3ccccc3nc21	82	0
COCCNC(=O)C(C)C1CCN(C(=O)c2sc(-c3ccc(F)cc3)nc2C)CC1 (stereo not drawn)	0	0
C=CCOc1ccc(C=Nc2ccc(OC)cc2)c(OCC=C)c1	0	0
O=C(Oc1ccc2c(c1)OC(=Cc1ccco1)C2=O)c1ccccc1	0	0
O=C(Nc1nc2c(s1)CN(C(=O)Cc1cccs1)CC2)c1cnccn1	0	0
COc1ccc(NC(=O)c2c(C)sc3c(C)c(C)[nH]c23)cc1	0	54
CC(C)c1ccc(S(=O)(=O)NCCC2CCN(C(=O)c3ccccc3)CC2)cc1	0	51
O=C(NCc1cccs1)C(=O)Nc1c2c(nn1-c1cccc(Cl)c1)CSC2	0	69
O=C(SCc1cccc(C(F)(F)F)c1)c1ccc(Cl)c(Cl)c1	0	-
COc1cc(-c2noc(C)c2C#Cc2ccc(N)cc2)cc(OC)c1OC	0	0
Cc1cccc2cc(CC3CC(c4ccccc4)=NN3C(=O)CCCC(=O)O)c(Cl)nc12 (stereo not drawn)	0	0
O=C1C(=C2C/C(=N/O)c3ccccc32)C(=O)c2ccccc21	-	+
CCOC(CNC(=O)c1ccc(N2CCc3ccccc32)c([N+](=O)[O-])c1)OCC	0	56.0
COc1ccc(C(=O)Nc2c3c(nn2-c2cccc(Cl)c2)CSC3)cc1OC	0	57
CC(=O)C1=C(C)NC(SCC(=O)c2ccc(F)cc2)=C(C#N)C1c1ccc(F)cc1 (stereo not drawn)	0	0
CSc1ccc(N2CC(c3nnc(NC(=O)c4cccs4)o3)CC2=O)cc1 (stereo not drawn)	0	63.5
COc1ccc(OC)c(Nc2nc(-c3cccc([N+](=O)[O-])c3)cs2)c1	0	0
SMILES	Pf apPOL block	mHTT-CaM PPI inh
COc1cccc(CN2CCc3nc(N4CCN(C)CC4)ncc3C2)c1	0	0
Cc1ccccc1-c1csc2c(=O)n(CCC(C)C)cnc12	0	0
COc1cc([N+](=O)[O-])cc2c1NC(c1cccc(Cl)c1Cl)C1CC=CC21 (stereo not drawn)	0	0
CN(CCc1ccccc1)c1cc2c(c3c1ccn3C)C1CCC2C1 (stereo not drawn)	0	75
Cc1cccc(NC(=O)c2ccc(-c3ccc(F)cc3)nc2)c1	0	0
O=C(CC(=O)c1ccccc1O)c1cccc(F)c1	0	57
Cc1ccc(O)c(-c2cc(-c3cccs3)[nH]n2)c1	0	56.0
O=C(Nc1ccc2c(c1)OCO2)C1CC(=O)N(CCc2c[nH]c3ccc(F)cc23)C1 (stereo not drawn)	0	0
Nc1c(S(=O)(=O)O)cc(Nc2ccccc2)c2c1C(=O)c1ccccc1C2=O	0	98
COc1cc(NC(=O)Nc2cccc(OC)c2OC)c2ncccc2c1	0	0
Cc1ccc(C)c(S(=O)(=O)N=C2C=CC(=O)C=C2)c1	0	51
COc1ccc(C2=C/C(=C\c3ccccc3)C(=O)O2)cc1	0	0
O=C(Nc1ccccc1F)c1cnc(-c2ccc(F)cc2)nc1-c1ccncc1	86	0
CCOc1ccc(C=C2SC(=S)N(CCCCCC(=O)O)C2=O)cc1OC	0	0
CCN1c2cc(Cl)ccc2C(=O)NC12CCN(C(=O)Nc1ccc(OC)cc1)CC2	0	0
COc1ccc2c(C)nc(Nc3nc4ccccc4c(=O)[nH]3)nc2c1	0	0
CCn1cnc2cc(NCc3ccc(Cl)cc3)ccc21	0	0
CCc1cc(=O)[nH]c(SCC(=O)OC)n1	0	0
Cc1cc2c(N3CCCC(C(=O)N4CCN(c5ccccc5)CC4)C3)nccc2s1 (stereo not drawn)	0	99.8
Cc1ccnc(Nc2nc(-c3ccc4c(c3)OCO4)cs2)c1	0	56.3
O=C(Nc1nc2ccccc2s1)C1CC(=O)N(c2ccc(Br)cc2)C1 (stereo not drawn)	0	60.0
CCCC(=O)N1CCN(c2nc(C)nc(C)c2Cc2ccc(C)cc2)CC1	0	0
Cc1ccc(C(=O)Sc2n[nH]c(=O)[nH]c2=O)cc1	0	98.0
COc1ccc(C=C2NC(=O)CN(C(C)=O)C2=O)cc1	0	-
O=C(NCc1ccc(N2CCCCC2)nc1)C1CCCC1	0	0
SMILES	Pf apPOL block	mHTT-CaM PPI inh
C#CCOc1ccc(/C=C2\C(=O)ON=C2C)cc1OC	0	0
O=C1C(=O)N(CCN2CCCCC2)c2ccccc21	0	0
COc1cc(/C=C2/C(=O)N(c3ccc(Cl)c(Cl)c3)N=C2C)cc(OC)c1OC	0	0
CCN1C(=O)C2(SCCN2C(=O)c2cccc(OC)c2)c2cc(F)ccc21 (stereo not drawn)	0	0
Cc1ccc(OCC(O)Cn2cnc3ccccc32)cc1 (stereo not drawn)	0	0
O=C(NCc1ccccc1)O[C@@H]1C[C@H]2C[C@@H]1[C@H]1CCCCN1C2=O	0	0
O=C(/C=C/c1ccc2c(c1)OCO2)Nc1c2c(nn1-c1ccc(F)cc1)CSC2	0	0
N=c1c(C(=O)NCCc2ccccc2)cc2c(=O)n3ccccc3nc2n1Cc1ccco1	0	52
Cc1ccc(-c2csc(/C(C#N)=C/c3ccco3)n2)cc1	53	0
CC(C)C(=O)NC(c1cccs1)c1cc(Cl)c2cccnc2c1O (stereo not drawn)	0	0
O=C(Cn1ccc2ccc(N3CCCCC3)nc21)NC1CCCC1	0	0
CCNc1cc(N2CCCC(CCC(=O)Nc3ccc4c(c3)OCCO4)C2)ncn1 (stereo not drawn)	0	0
c1ccc(CNCC2OCc3ccccc3CO2)cc1	0	0
O=[N+]([O-])c1ccc(CSc2cccc3cccnc23)cc1	0	63.0!
CC(Oc1cccc2cccnc12)C(=O)O (stereo not drawn)	0	0
Cc1ccc(S(=O)(=O)NCC(O)Cn2c3ccccc3c3ccccc32)cc1 (stereo not drawn)	0	0
N#CC1=C(N)OC2=C(C(=O)CC(c3ccccc3)C2)C1c1ccccc1F (stereo not drawn)	0	0
O=C(CN1CCN(c2ccc(F)cc2)CC1)Nc1ccc(Cl)c(Cl)c1	0	58
